Compounds with a hit are over-represented: about 7.3% of the library has one in this group of screens.
VACV Venus inh = vaccinia inhibition (Venus reporter); Vaccinia virus Venus reporter expression, fluorescence; Potency, µM (top dose mostly 36.5 µM), actives largely listed as inhibitors; actives 0.46% (n = 330,000); AID 720580; calls by dose curve; tested in A549 cells; also: nearly all actives have a fitted effect of over 30% in size
FMDV antiviral = foot and mouth disease virus antiviral activity; FMDV antiviral cell-based qHTS; Potency, µM (highest dose often 57.9 µM), most hits filed as inhibitors; actives 1.2% (n = 410,000); calls by dose curve; tested in HEK293T cells; also: read-out not given here; nearly all actives have a fitted effect of over 45% in size
HCV inh = blocks hepatitis C virus. actives 3.4% (n = 340,000). AID 651820. Huh7.5.1 HCVcc-Cre infection, luciferase reporter, 44 h. Potency, µM (doses to about 41.8 µM), most hits filed as inhibitors; active = well fitted inhibition curve with a large enough effect; inconclusive = small, poorly fitted or top-dose-only effect, or another doubt; inactive = no such curve, though single readings can be large or run the other way
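Cells seeded at 1,000/well and cultured 4 h, then compounds added followed by HCVcc-Cre virus (~0.5 moi). After 44 h further culture, luciferase substrate was added, plates held 15 min at room temperature, and luminescence read for 15 sec.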
HCMV inh = blocks human cytomegalovirus replication | HFF cells, HCMV-luciferase reporter, 72 h; hits give low values | activity change, negative = inhibition, % at 57.5 µM | actives 4.5% (n = 410,000); in the data active = activity change below about -60%; inconclusive = no clear call, values can overlap the other calls; inactive = above about -39%
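Two compound doses tested in HFFs infected with HCMV-luciferase, MOI 1 PFU/cell, 72 h at 37C. Lysate luminescence read with OneGlo; data normalized against buffer-only and 10uM Salinomycin inhibitor controls.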
Vaccinia mCherry = inhibitors of vaccinia virus infection (mCherry reporter signal); actives 0.63% (n = 310,000); AID 720579; Potency, µM (doses to about 36.5 µM), usual class: inhibitors; Vaccinia virus mCherry reporter infection, fluorescence; calls by dose curve; tested in A549 cells; also: nearly all actives have a fitted effect of over 35% in size
Numbers stand for hits; i = inactive; ? = inconclusive; nt = no result shown; + = active, no number; ! = not confirmed by another sample; [ ] = dose if it differs, or a comment.

SMILES | VACV Venus inh | FMDV antiviral | HCV inh | HCMV inh | Vaccinia mCherry
COc1c(CC=C(C)C)cc(C2CC(=O)c3c(O)cc(O)cc3O2)cc1CC=C(C)C (configuration not stated) | i | ? | ? | -69 | i
CC(=O)Nc1cc(-c2cccc(C(=O)NCCN(C)C)c2)cn2c(-c3cccc(C(F)(F)F)c3)cnc12 | ? | i | nt | -99.6 | ?
CCOC(=O)N1CCN(C(=O)Cc2c(C(=O)O)n(C)c3ccccc23)CC1 | i | i | 3.55µM | ? | i
COc1ccc(Br)cc1CN1CCN(Cc2c[nH]c3ccccc23)CC1 | ? | i | ? | -99.9 | ?
O=c1c2cccnc2n(Cc2ccccc2F)c(=O)n1Cc1ccccc1Cl | i | i | nt | i | i
CC(=O)N1c2ccc(S(=O)(=O)N3CCCCC3)cc2CC1C(=O)Nc1ccc(F)cc1C (configuration not stated) | i | i | i | -79.3 | i
O=C(/C=C/c1ccc(S(=O)(=O)N2CCOCC2)cc1)N1CCN(c2ccc(F)cc2)CC1 | i | ? | i | -62.8 | ?
Cc1ccc2c(c1)C(=O)C(=O)N2Cc1ccc(Br)cc1 | ? | i | ? | -76 | i
CC(Sc1ccccc1)C(=O)Nc1ccc(S(=O)(=O)N2CCOCC2)cc1 (configuration not stated) | i | i | i | -64 | i
COc1ccccc1C(=O)O/N=C(\N)c1ccccc1Cl | nt | i | i | i | nt
Cc1ccc(NC(=O)CCl)cc1S(=O)(=O)N1CCCCCC1 | i | 22µM | ? | -98 | i
O=C(c1cccc(S(=O)(=O)N2CCOCC2)c1)N1CCN(C/C=C/c2ccccc2)CC1 | i | i | i | i | i
Cc1ccc2nc(-c3ccncc3)c(Nc3ccccc3C)n2c1 | i | i | nt | ? | i
CCCC(=O)N1CCN(c2ccc(NC(=O)c3cc4ccccc4o3)cc2)CC1 | i | 25.1µM | 10µM | i | nt
CC(C)Oc1ccc(Nc2cc3c(cn2)cc(-c2cccc(C(F)(F)F)c2)n3C)cc1 | nt | nt | nt | i | nt
COc1cccc(NC(=O)CN2C(=O)CC(c3ccco3)Sc3ccccc32)c1 (configuration not stated) | i | i | nt | -105.4 | i
COC(=O)[C@@H]1CCCN1Cc1ccc2c(c1)CN(Cc1ccc(OC)c(C)c1)CCO2 | i | i | nt | nt | i
O=c1cc(CCl)nc(Cc2c(Cl)cccc2Cl)[nH]1 | ? | ? | ? | -93 | ?
CC[C@@]1(C(=O)OC)N[C@H](CN(C)C(=O)NC(C)C)[C@@H]2C(=O)N(Cc3ccccc3)C(=O)[C@@H]21 | i | i | i | i | i
O=C(CNC(=O)c1ccccc1)OCC(=O)c1ccc2ccccc2c1 | i | nt | nt | nt | i
Cc1cc(C)nc(NNS(=O)(=O)c2ccc(Cl)cc2)n1 | i | i | i | -60.6 | i
O=C(Nc1ccc(F)cc1)N1CCN(c2ccc3nnc(-c4ccc(F)cc4)n3n2)CC1 | ? | ? | ? | -69.5! | ?
CCCCc1cc(=O)oc2cc(O)ccc12 | i | i | i | -104 | i
O=C(COc1cccc(Cl)c1)Nc1nc(-c2ccc(S(=O)(=O)N3CCOCC3)cc2)cs1 | i | ? | ? | ? | i
Cc1ccc(C)c(C2NC(=O)c3ccccc3N2)c1 (configuration not stated) | ? | i | i | -68 | ?
SMILES | VACV Venus inh | FMDV antiviral | HCV inh | HCMV inh | Vaccinia mCherry
COc1ccc(/C=N/c2oc(-c3ccccc3)cc2C#N)cc1OC | i | i | ? | -103 | nt
Cc1ccc(-c2cc(C(=O)N/N=C/c3ccc([N+](=O)[O-])o3)c3ccccc3n2)o1 | ? | i | 11µM | i | ?
CCOc1cc(/C=N/Nc2nc(C)cc(=O)[nH]2)ccc1O | i | i | i | i | i
COc1cc2c(cc1OC)[C@@H]1N(C)c3ccccc3[C@@]13CCN(S(=O)(=O)C(F)(F)F)C3=C2 | nt | nt | nt | i | nt
Cc1ccnc2ccc(N)cc12 | i | nt | nt | nt | i
CC(C)c1ccc(NC(=O)Nc2nc(C(C)N)cs2)cc1 (configuration not stated) | i | i | nt | i | i
CCN(CC)c1nc(OCCNC(=O)Nc2ccccc2)nc(N(CC)CC)n1 | 11µM | i | i | i | nt
CCN(C(=O)CCS(=O)(=O)c1ccc2c(c1)oc(=O)n2C)c1ccc(OC)cc1 | i | i | i | -63.5! | i
CCOc1ccccc1C(=O)Nc1ccc(S(=O)(=O)N2CCOCC2)cc1 | ? | i | 12.6µM | i | nt
COc1ccc(CN(C)CC(=O)Nc2ccc(SC(F)F)cc2)cc1OC | i | 18µM | ? | i | i
CC(=O)N1c2ccc(S(=O)(=O)N3CCCC(C(=O)N4CCC(C)CC4)C3)cc2CC1C (configuration not stated) | ? | ? | 11.2µM | ? | i
COc1ccc(Nc2nccc3c2cc(-c2ccc(C(=O)N(C)C)cc2)n3C)c(OC)c1 | nt | nt | nt | i | nt
Cc1c(C(=O)NCc2cccnc2)oc2ccc(S(=O)(=O)N3CCCCCC3)cc12 | nt | i | 11µM! | i | nt
COc1ccccc1C(=O)Nc1ccnn1C1CCN(C(=O)c2ccoc2)CC1 | i | i | i | i | i
CC(=O)Nc1ccc(NC(=O)c2cccc(S(=O)(=O)N3CCCCCC3)c2)cc1 | i | i | ? | i | i
COc1ccccc1C(=O)Nc1nc(-c2ccc(S(=O)(=O)N3CCOCC3)cc2)cs1 | nt | 3.16µM | 3.55µM | -94.8 | nt
Cc1ccc(N(CC(=O)N2CCN(c3cccc(Cl)c3)CC2)S(=O)(=O)c2c(C)noc2C)cc1 | i | i | nt | i | i
Cc1cccc(Nc2nc3c(S(=O)(=O)c4ccccc4)nnn3c3ccccc23)c1 | i | i | ? | i | i
Cc1c(Cl)c([N+](=O)[O-])nn1Cc1ccc(C(=O)N/N=C\c2cccc(Br)c2)o1 | 28µM | i | ? | i | nt
C#CCNC(=O)C1=C[C@H](c2csc3ccccc23)C[C@H](OCc2ccc(CO)cc2)O1 | i | ? | ? | i | i
CCc1ccc(NC(=O)Cn2c(SCc3ccc(C)cc3)nc3ccncc32)cc1 | i | nt | nt | nt | i
CCn1c(CSCc2ccc(C)cc2)nnc1SCC(=O)N1CCN(c2ccccc2)CC1 | ? | 22.4µM | ? | i | ?
CC1(C)CC(=O)C2=C(C1)NC(Nc1nc3ccccc3o1)=NC2c1cccc(F)c1 (configuration not stated) | i | nt | nt | nt | i
O=C(Cn1cc(SCc2ccccc2F)c2ccccc21)N1CCCCCC1 | i | i | nt | i | i
CC(C)Oc1ccc(CNC(=O)CCCn2c(=O)c3cccn3c3cccnc32)cc1 | i | i | nt | -68 | i
COc1ccc(C(=O)NCCn2cc(SCc3ccc(C(F)(F)F)cc3)c3ccccc32)cc1OC | ? | 22.4µM | nt | -62.4 | ?
O=c1c2ccccc2nc(-c2ccccc2)n1Cc1ccc(Cl)cc1 | i | i | i | i | i
COc1ccc(-c2nc3cnc(N4CCN(C)CC4)nc3n(C)c2=O)cc1 | nt | i | nt | nt | nt
COc1cc2c(cc1OC)CN(C(=O)CSc1nc3[nH]ncc3c(=O)n1-c1ccccc1)CC2 | i | i | 11µM | nt | i

Screening data deposited in PubChem by National Center for Advancing Translational Sciences (NCATS).
